Bioassay records from PubChem BioAssay.
SKKanGAS inh: SKKanGAS growth inhibition | AID 1662 | 1.3% of 300,000 active | inhibition, % at 7.5 µM | S. pyogenes SKKanGAS, kanamycin growth, BacTiter-Glo, 6 h;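 active = mean replicate score, as percent of positive control median, at least 50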;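 also: strain carries kanamycin resistance gene driven by streptokinase promoter and grows in 40 µg/ml kanamycin; loss of luminescence reflects streptokinase promoter inhibition or plain growth inhibition; 0% = median of DMSO wells and 100% = positive control at its reference dose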
NALP3 yeast inh: NALP3 inhibition in yeast; AID 2825; 0.39% of 330,000 active; inhibition, % at 10 µM; Yeast reconstituted NLRP3/ASC/caspase-1, beta-gal luminescence, 24 h;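 active = inhibition of 50% or more; inactive = inhibition below 50%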;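 also: plate controls were induced DMSO wells for no effect and uninduced yeast grown without galactose for full effect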
NALP1 inh: NALP1 inhibition | inhibition, % at 10 µM | S. cerevisiae NALP1/ASC/caspase-1 growth, X-gal OD620, 72 h | 0.61% of 280,000 active; in the data active = inhibition mostly above about 24%, no sharp cut-off; inactive = mostly below about 32%
tim10-1 inh: tim10-1 yeast growth inhibition. S. cerevisiae tim10-1 ts strain growth, BacTiter-Glo, 24 h. inhibition, % at 20 µM. 2.2% of 330,000 active. AID 463190;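 active = inhibition of at least 40%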;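 also: mutant grown at 25 °C; 0% = DMSO wells with yeast and 100% = wells holding no yeast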
tim23-1 inh: growth inhibitors of tim23-1 mutant yeast; S. cerevisiae tim23-1 growth, BacTiter-Glo luminescence, 24 h; inhibition, % at 20 µM; 1.3% of 330,000 active; AID 463212;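 active = growth inhibition of the mutant yeast at or above 50%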;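 also: temperature-sensitive mutant grown at 25 °C; plate controls were DMSO-treated mutant yeast for no effect and medium wells lacking yeast for full effect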
TIM10 inh: growth inhibitors of TIM10 yeast strain; S. cerevisiae TIM10 strain growth, BacTiter-Glo luminescence, 24 h; inhibition, % at 10 µM; 1.4% of 330,000 active; AID 463195;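 active = inhibition of 40% or more at the single tested concentration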;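 also: wild-type TIM10 isogenic control strain grown at permissive 25 °C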
tim10-1 confirm: tim10-1 yeast growth inhibition, confirmed | S. cerevisiae tim10-1 ts strain growth, BacTiter-Glo, 24 h | shares compounds with tim10-1 inh | 56% of 7,400 active | AID 463213 | inhibition, % at 20 µM;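 active = inhibition of yeast growth at or above a set limit in either of two repeat tests at 20 µM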;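 also: tim10-1 mutant grown at permissive 25 °C to find synthetic lethal compounds; 0% = DMSO yeast wells and 100% = medium wells without yeast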
TIM10 conf: TIM10 yeast growth inhibition, confirmed | 63% of 4,600 active | S. cerevisiae tim10 strain growth, BacTiter-Glo luminescence, 24 h | shares compounds with TIM10 inh | inhibition, % at 10 µM | AID 463215;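 active = inhibition of yeast growth at or above a set limit in either of two replicates at 10 µM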;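 also: this counterscreen used the strain with wild-type TIM10; 0% = yeast with DMSO and 100% = medium wells lacking yeast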
Active calls of the source: *; nt = not tested or not shown. Most compounds without a hit are left out; they make up all but 4.9% or so of the library.

SMILES | SKKanGAS inh | NALP3 yeast inh | NALP1 inh | tim10-1 inh | tim23-1 inh | TIM10 inh | tim10-1 confirm | others
COc1ccc(CCN)cc1O | 1.6 | 26.6 | nt | 10.9 | 10.8 | 2.2 | nt
Cc1noc(C)c1CSCC(=O)Nc1ccc(C#N)c(Cl)c1 | nt | 3.6 | nt | -11.8 | -2.0 | 0.0 | nt
CN(C)C(=O)Oc1ccc2c(=O)c(Oc3ccccc3Br)coc2c1 | -6.0 | 0.4 | 11.5 | 45.7* | 28.6 | 15.4 | 12.6
CC(=O)NC(Cc1ccc(N(CCCl)CCCl)cc1)C(=O)NCC(=O)NCC(=O)O (configuration not stated) | 12.0 | -4.2 | 9.2 | 4.6 | 3.1 | -15.4 | nt
COc1cccc(CNCCc2ccc(F)cc2)c1 | -0.1 | 5.6 | 6.2 | -1.2 | 0.7 | 4.8 | nt
O=C1NC(=O)N(CCc2ccc(F)cc2)C(=O)/C1=C/c1cccs1 | 10.9 | 1.5 | -9.4 | 51.5* | 43.7 | 1.2 | -5.9
CC(C)=CCSc1nnc([C@@H](N)Cc2c[nH]c3ccccc23)o1 | 3.2 | 18.5 | -2.1 | 44.7* | 33.3 | 8.6 | 32.1*
Fc1ccc(C[n+]2c(-c3ccccc3)cc(-c3ccccc3)cc2-c2ccccc2)cc1 | 7.0 | 15.6 | nt | 55.4* | 41.1 | 49.4* | 51.8* | TIM10 conf=58.5*
CC(=O)OC[C@]12CCC(C)=C[C@H]1O[C@@H]1[C@H](O)[C@@H](OC(C)=O)[C@@]2(C)[C@]12CO2 | nt | 19.2 | -7.1 | 54.3* | 25.7 | 26.3 | 48.7*
N[C@@H](Cc1c[nH]c2ccccc12)c1nnc(SCc2ccc(F)cc2)o1 | -2.7 | nt | 6.8 | nt | nt | nt | nt
Brc1ccc2[nH]cc(/C=N/N3CCCCC3)c2c1 | -2.8 | 27.6 | 19.8 | 42.5* | 47.3 | 17.7 | 21.8
Oc1c(Cl)c(Cl)c(Cl)c(Cl)c1Cl | -0.7 | 39.8 | nt | 46.8* | 39.3 | 39.5 | 30.8*
CCN(CC)CCN/N=C(\C)c1c(O)[nH]c(=O)[nH]c1=O | 1.9 | 18.3 | nt | -7.4 | -11.2 | 8.3 | nt
O=[N+]([O-])c1ccc(NCCCN2CCOCC2)nc1 | 6.8 | -0.9 | 16.1 | -8.0 | 4.5 | 6.1 | nt
Cc1nc2c(c(C)nn2-c2ccccc2)c(C)c1CCC(=O)N1CCC2(CC1)OCCO2 | 0.0 | 18.0 | -5.6 | 17.7 | 19.5 | 16.6 | nt
C=C(C=O)CC1CC(O)[C@]2(C)OC3CC4OC5C[C@]6(C)O[C@]7(C)CCC8OC9C[C@]%10(C)OC%11C(C)=CC(=O)OC%11CC%10OC9C[C@@H](C)C8OC7CC6O[C@]5(C)CC5OC5C4OC3CC2O1 (some centres not stated) | 25.9 | 29.3 | 8.2 | 59.1* | -6.7 | -13.5 | 29.1*
COc1ccc(N2C(=O)NC(=O)/C(=C\c3ccc([N+](=O)[O-])s3)C2=O)cc1 | 6.6 | 20.7 | -3.3 | 67.9* | 43.2 | 80.9* | 71.4* | TIM10 conf=38.3*
C=C(C)CSc1nnc([C@@H](N)Cc2c[nH]c3ccccc23)o1 | 1.7 | 16.0 | -1.8 | 41.8* | 33.3 | 25.8 | 56.0*
COc1ccc(CN2CCCC(C(=O)c3sccc3C)C2)cc1O (configuration not stated) | 2.9 | 24.4 | 1.3 | 5.7 | -1.3 | 0.3 | nt
Cc1ccc(Cn2nnnc2CN2CCC(n3nnc4cc(C)ccc43)CC2)cc1 | -25.2 | 14.1 | 6.5 | 51.7* | 44.6 | 49.8* | 46.1* | TIM10 conf=28.0*
CCCCC1(CCCC)C(=O)NC(=Nc2cccc(C)c2)NC1=O | 2.3 | 21.9 | 2.4 | 40.1* | 29.6 | 9.5 | 26.4
Cc1ccc(Cn2nnnc2CN2CCC(n3nnc4cc(C(F)(F)F)ccc43)CC2)cc1 | 11.6 | 14.0 | 20.5 | 36.1 | 18.3 | 33.2 | nt
COc1ccc2nc(NC(=O)CCc3nc(C4=CCN(C)CC4)no3)sc2c1 | 2.2 | 1.1 | -6.4 | 43.0* | 11.6 | -0.8 | 12.8
CCC(C)N1C(=O)NC(=O)C2(Cc3c(ccc4ccccc34)N(C)C2)C1=O (configuration not stated) | 12.5 | 13.1 | 4.1 | 45.3* | 31.3 | 23.4 | 30.7*
N[C@@H](Cc1c[nH]c2ccccc12)c1nnc(SCc2ccccc2)o1 | -5.0 | 19.1 | 1.1 | 42.8* | 38.5 | 32.9 | 47.0*
